Measured values reported in the supplement of paper PMC8291772.
± gives the standard error. In all, about 1,300 sequences were measured (“fluorescence a.u.”: median about 420, highest 2% from about 1,100 on). The sample holds the highest values, similar sequences and a random draw of the others, so the mix is not that of the screen.

molecular target: terminal deoxynucleotidyl transferase (calf thymus) (UniProt P06526); assay: TdT poly-dT extension signal (Cy3 hybridisation fluorescence, uncapped minus capped) (fluorescence a.u.); higher = more efficient initiation of TdT extension; details: initiator chemistry: 2'-O-methyl-RNA, free 3'-OH (5'-tethered via HEG linker)
Sequence (P06526 whole entry): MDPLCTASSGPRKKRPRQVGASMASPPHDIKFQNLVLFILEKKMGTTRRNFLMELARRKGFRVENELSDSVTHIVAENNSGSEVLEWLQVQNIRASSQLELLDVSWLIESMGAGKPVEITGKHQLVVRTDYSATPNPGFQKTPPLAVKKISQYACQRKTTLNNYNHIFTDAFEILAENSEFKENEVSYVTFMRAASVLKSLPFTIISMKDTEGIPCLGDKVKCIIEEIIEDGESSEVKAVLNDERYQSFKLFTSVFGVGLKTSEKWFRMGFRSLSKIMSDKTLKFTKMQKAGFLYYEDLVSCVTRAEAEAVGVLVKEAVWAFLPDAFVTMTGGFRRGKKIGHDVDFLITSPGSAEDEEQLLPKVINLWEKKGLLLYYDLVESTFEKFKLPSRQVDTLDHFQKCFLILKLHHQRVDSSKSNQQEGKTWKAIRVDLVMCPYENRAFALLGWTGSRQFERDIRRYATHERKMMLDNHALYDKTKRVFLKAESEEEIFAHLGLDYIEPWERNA
Method: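 All mono- to pentamer 2'-O-methyl-RNA initiators were made by photolithographic in situ synthesis (3'-NPPOC amidites, reverse direction, free 3'-OH) on glass on a hexaethylene glycol linker. Each was made in uncapped and DMTr-dT-capped versions, about 11 replicates each. Arrays were extended with calf thymus TdT (0.2 U/uL), 100 uM dTTP and 0.25 mM CoCl2 for 120 min at 37 C, hybridised with an rA18-Cy3 probe and scanned at 532 nm. The value is the mean uncapped minus the mean capped signal. IDs are written 3'->5' and are reversed to 5'->3'; all nucleotides are 2'-OMe.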

Sequence	TdT poly-dT extension signal
AAAA	1010 ± 74
GGUAG	272 ± 28
AUCAC	729 ± 63
CCUA	528 ± 39
CCAAC	725 ± 53
AAAU	568 ± 46
CAAGG	388 ± 18
CGGUU	300 ± 22
UCGGU	469 ± 22
UCAGC	1040 ± 72
CGGAG	465 ± 66
CGUG	298 ± 26
UGGA	586 ± 52
UAAAG	531 ± 53
GAAAA	1340 ± 160
AAAGU	535 ± 51
GUCUG	218 ± 15
UUCAU	442 ± 20
UGUGA	362 ± 29
GCUUG	230 ± 30
AUUAU	330 ± 49
GGUG	210 ± 18
AAUUA	354 ± 22

Sequence	TdT poly-dT extension signal
UCGA	592 ± 34
CAUGC	1140 ± 140
AAUGC	1140 ± 77
UCGCA	463 ± 31
CAUG	261 ± 26
GACCA	345 ± 31
ACCUA	571 ± 34
GAACG	310 ± 29
UCGCU	401 ± 25
AACAG	567 ± 34
CAAA	1010 ± 77
AACGA	620 ± 72
AACUU	369 ± 22
CAGCA	560 ± 60
UCACC	396 ± 31
GCAAC	935 ± 81
CGUCA	307 ± 18
GUGAA	729 ± 86
CAGGC	1060 ± 81
CCAG	470 ± 39
GCAA	841 ± 41
CAAAG	703 ± 58
UAAGG	350 ± 28

Sequence	TdT poly-dT extension signal
UUUAC	399 ± 22
UUCG	159 ± 17
GUUG	156 ± 11
GAUUA	366 ± 28
GGUGC	1450 ± 72
GCGGA	554 ± 28
GGCUU	336 ± 21
ACAAG	613 ± 60
GGGCA	291 ± 26
AAAG	538 ± 32
CAAGC	1300 ± 67
CUAUA	436 ± 37
CUAGC	785 ± 76
GACUU	318 ± 22
AAAAA	1140 ± 80
CCUGG	221 ± 18
CCAGC	1240 ± 140
UAGGG	313 ± 21
UCGG	302 ± 31
CCUU	343 ± 26
UUAGG	271 ± 26
UGGU	453 ± 25
CAAG	600 ± 36

Sequence	TdT poly-dT extension signal
CCUUC	341 ± 33
GCGGG	285 ± 16
AAUUU	252 ± 27
CAACA	373 ± 34
CCAAA	1170 ± 64
CAGUC	521 ± 42
GGUC	489 ± 33
UUGG	177 ± 12
AUGUG	141 ± 13
CUUAC	422 ± 38
UAACA	312 ± 21
GAAUU	321 ± 24
CCCG	312 ± 43
AUACG	244 ± 16
CUCAG	488 ± 37
CCUAG	353 ± 33
GGAG	374 ± 20
GCGAA	1000 ± 120
AACCG	293 ± 26
GAUA	432 ± 34
CAUGG	217 ± 15
ACCAC	681 ± 58
CGGCU	341 ± 24

Sequence	TdT poly-dT extension signal
GGAGC	1340 ± 130
AUUGG	176 ± 11
CUCC	396 ± 35
GCGC	946 ± 73
GCCAG	491 ± 83
GGGCG	330 ± 32
AUAGG	266 ± 22
GAAGC	1060 ± 81
CAAAA	1140 ± 66
UUAC	418 ± 28
AUCAG	458 ± 47
UACGC	1190 ± 92
AGGAU	433 ± 28
UCACG	290 ± 31
AGGGC	1120 ± 71
AGAA	990 ± 120
UUUCU	226 ± 34
UCAGG	384 ± 36
CGUAU	326 ± 32
AGCGA	556 ± 38
AAUAA	788 ± 62
